CCHFV vOTU inh: CCHFV vOTU protease inhibition; Pep-AMC fluorescence; inhibition, % at 11.5 µM; 370,000 tested, 0.55% active; in the data active = inhibition above about 30%
Anthrax LF inh2: anthrax lethal factor protease inhibition; inhibition, % at 10 µM; 360,000 tested, 0.12% active; AID 588501; multiplex microsphere protease cleavage assay, LF
Bead autofluor: counter-screen for toxin protease inhibitors: compound fluorescence | 360,000 tested, 3.1% active | fluorescence intensity (concentration not given with the values) | compound autofluorescence counterscreen, microsphere flow cytometry; hits give high values; in the data active = fluorescence intensity above about 16000; inconclusive = no clear call, values can overlap the other calls
BoNT A protease: blocks Botulinum neurotoxin A light chain protease; multiplex microsphere protease substrate cleavage, flow cytometry; inhibition, % at 10 µM; 360,000 tested, 0.17% active; AID 588499
BoNT F protease: blocks Botulinum neurotoxin F light chain protease. AID 588497. Multiplex microsphere protease cleavage assay, flow cytometry. inhibition, % at 10 µM. 360,000 tested, 0.22% active; in the data active = inhibition above about 35%, passing the limit was not always enough; inconclusive = no clear call, values can overlap the other calls
3CLpro inhibitor: SARS-CoV 3CLpro protease inhibition; P0C6X7; recombinant SARS-CoV 3CLpro, quenched FRET peptide cleavage; inhibition, % at 6 µM; 290,000 tested, 0.14% active; in the data active = inhibition above about 12%
Each line names hits and unclear results; the compound was inactive in the other large screens; ! = not confirmed by another sample. Compounds with a hit are over-represented: about 3.9% of the library has one in this group of screens. Cut-off read from the data, not from the text of the source, unless noted: active = inhibition above about 30%; inconclusive = no clear call, values can overlap the other calls; inactive = below that.

Cc1ccccc1C(=O)NC1CCCCN(Cc2ccc(Cl)cc2)C1=O (centres undefined)	none (no result: Anthrax LF inh2, Bead autofluor, BoNT A protease, BoNT F protease, 3CLpro inhibitor)
COC(=O)[C@]12C[C@H](CC(=O)NCc3cccc4ccccc34)C(=O)N(Cc3ccco3)C1=C[C@H](C(C)C)O[C@@H]2C1CC1	none (no result: Anthrax LF inh2, Bead autofluor, BoNT A protease, BoNT F protease, 3CLpro inhibitor)
C[C@H](CCCCC1(C)OCCO1)CCC(=O)N(c1ccccc1)c1ccccc1	none (no result: Anthrax LF inh2, Bead autofluor, BoNT A protease, BoNT F protease, 3CLpro inhibitor)
Cc1cc(NS(=O)(=O)c2ccc(NC(=O)Cc3ccc(Cl)c(Cl)c3)cc2)on1	none (no result: Anthrax LF inh2, Bead autofluor, BoNT A protease, BoNT F protease, 3CLpro inhibitor)
COC(=O)[C@]12C=CCN1[C@H](c1ccc(OC)c(OC)c1)c1c(c3ccccc3n1S(=O)(=O)c1ccc(C)cc1)C2	none (no result: Anthrax LF inh2, Bead autofluor, BoNT A protease, BoNT F protease, 3CLpro inhibitor)
CC1=C(C(=O)Nc2ccccc2)C(c2ccncc2)n2nnnc2N1 (centres undefined)	Anthrax LF inh2 inconclusive, Bead autofluor inconclusive
Cc1cc(=O)oc2c(CN3CCN(CCO)CC3)c(O)ccc12	none
Cc1c(C)c2ccc(O[C@@H]3O[C@H](CO)[C@H](O)[C@H](O)[C@H]3O)c(C)c2oc1=O	none
COc1cccc(-c2csc(N3CCN(Cc4ccccc4)CC3)n2)c1	Bead autofluor 24520
COc1ccc(C2C(C(=O)c3sc(C)nc3C)=C(O)C(=O)N2CCCn2ccnc2)cc1OC (centres undefined)	Bead autofluor 20435
CCOC(=O)COc1c(Br)cc(C2NC(=O)NC(C)=C2C(C)=O)cc1OC (centres undefined)	none
Cc1ccc(NC(=O)C2CCCN(c3nnc(-n4cccc4)s3)C2)c(C)c1 (centres undefined)	none (no result: Anthrax LF inh2, Bead autofluor, BoNT A protease, BoNT F protease, 3CLpro inhibitor)
Cc1ccccc1CN1CCNC1=O	Bead autofluor 19805
COc1ccc(S(=O)(=O)N(Cc2ccccc2)c2ccccc2C(=O)N2CCOCC2)cc1	none
Cc1ccc(/C=c2/sc3nnc(-c4ccccc4Cl)n3c2=O)o1	Bead autofluor 16190
O=c1oc2c(CN3CCCCC3)c(O)ccc2cc1-c1nc2ccccc2[nH]1	Bead autofluor 18384 (no result: 3CLpro inhibitor)
CCOC(=O)[C@]12CCCC=C1N(CCCOC)C(=O)[C@@H]2CC(=O)N1CCC(c2ccccc2)CC1	none (no result: Anthrax LF inh2, Bead autofluor, BoNT A protease, BoNT F protease, 3CLpro inhibitor)
Cc1ccc(NC(=O)c2csc(-c3ccccc3)c2C)cc1	Bead autofluor 23926
CCCCNC(=O)COC(=O)c1ccc(F)cc1Cl	none
O=C1CC(c2ccccc2)n2nc(NC(=O)c3ccccc3)nc2N1 (centres undefined)	none
CC(C)NC(=O)c1ccc2c(=O)n(CC3CCCO3)c(=S)[nH]c2c1 (centres undefined)	none
CCC(C)Sc1ccc(-c2nc3cc(C)ccn3c2NC2CCCCC2)cc1 (centres undefined)	Bead autofluor 20914! (no result: 3CLpro inhibitor)
CC(=O)c1cccc(NC(=O)NCc2cccnc2)c1	Bead autofluor 20530 (no result: CCHFV vOTU inh)
O=C(CSCC(=O)Nc1cccc2ccccc12)Nc1cccc2ccccc12	none
O=C(CSc1nnc(-c2cnccn2)n1Cc1ccco1)c1ccc2ccccc2c1	Bead autofluor 21448, BoNT A protease inconclusive
CCN(CC)CCCNS(=O)(=O)c1ccc(OC)cc1	Bead autofluor 17061, BoNT A protease inconclusive
O=C(c1ccccc1[N+](=O)[O-])N1CCC(Cc2ccccc2)CC1	Bead autofluor 22923
O=Cc1ccc(-n2cccn2)cc1	none
O=[N+]([O-])c1ccc(O)c(/C=N/NC2=NS(=O)(=O)c3ccccc32)c1	BoNT F protease 41
Cc1c(Cl)cccc1NC(=O)C(=O)NNC(=O)c1ccccc1F	none
O=C(c1csc2ccccc12)N1CCCCCC1	Bead autofluor 20758
Cc1ccc(NC(=O)NC2CCN(S(=O)(=O)c3ccc(F)cc3)CC2)cc1	none
COC(=O)C1CN(Cc2cn(Cc3ccccc3)nn2)CCS(=O)(=O)N1Cc1ccc(Cl)cc1 (centres undefined)	none (no result: Anthrax LF inh2, Bead autofluor, BoNT A protease, BoNT F protease, 3CLpro inhibitor)
CCCCOC(=O)C1=C(C)Nc2ncnn2C1c1cc(OC)ccc1OC (centres undefined)	Bead autofluor 19006
COc1ccc(OCC(=O)OCCN2C(=O)c3ccccc3C2=O)cc1	Bead autofluor 20429
CCCNC(=O)c1c[nH]c2ccc(S(=O)(=O)N(C)c3ccc(OCC)cc3)cc2c1=O	none (no result: Anthrax LF inh2, Bead autofluor, BoNT A protease, BoNT F protease)
Cc1onc(-c2ccccc2)c1C(=O)Nc1nc(-c2cc(F)ccc2F)cs1	Bead autofluor 20225
COC(=O)C1CCN(S(=O)(=O)c2ccc(OC)cc2)CC1	Bead autofluor 24359
CCCC(=O)Nc1nc2n(n1)C(c1ccccc1)CC(=O)N2 (centres undefined)	Bead autofluor 17011

Source: PubChem (several laboratories)
